Measured values taken from the supplement of paper PMC10646978.
± gives the standard deviation.

Tests used:
Conditions in all cases: modulator concentration 10 µM
[1] = test system: RAW-Dual (murine macrophage reporter line); test: NF-kB reporter (SEAP) activity fold change vs agonist alone; higher = enhanced NF-kB activity
Method in brief: (§1)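 RAW-Dual murine macrophage reporter cells were plated at 50 000 per well in 384-well plates, pin-transferred compound to 10 μM final, and pre-incubated for 1 hour at 37 °C before a PRR agonist was added and the cells incubated overnight. NF-κB activity was read from supernatant SEAP with QUANTI-Blue at 620 nm absorbance, and IRF activity from Lucia luciferase with QUANTI-Luc by luminescence. Each signal was expressed as fold change by dividing by the mean agonist-only control on the same plate. Two replicate plates were averaged, with errors obtained by propagation.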

[2] = test system: RAW-Dual (murine macrophage reporter line); test: IRF reporter (Lucia luciferase) activity fold change vs agonist alone; higher = enhanced IRF activity
Method in brief: as §1

[3] = test system: RAW-Dual (murine macrophage reporter line); test: viability score (confluency relative to resting cells, overnight) (fraction); higher = more viable, active = viable (0.7 or more)
Method in brief: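 RAW-Dual macrophages in 384-well plates were treated overnight with compound at 10 μM final. IncuCyte imaging recorded confluency, and IncuCyte software built two confluency masks across every imaged well. The viability score expresses confluency relative to resting cells and was judged against a cutoff, which a compound met only if both masks exceeded 70% of resting cells.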

[4] = agonist: CpG ODN 1826 0.5 ug/mL

Compound | NF-kB reporter [1, 4] | NF-kB reporter ([1]; agonist: LPS 0.1 ug/mL) | NF-kB reporter ([1]; agonist: MPLA […]) | IRF reporter ([2]; agonist: 3'3'-cGAMP 10 ug/mL) | IRF reporter ([2]; agonist: LPS 0.1 ug/mL) | IRF reporter ([2]; agonist: MPLA […]) | viability score [3]
Cl.c1ccc(CC2=NCCN2)cc1 | 0.999 ± 0.14 | 1.08 ± 0.17 | 0.923 ± 0.051 | 0.887 ± 0.027 | 1.17 ± 0.22 | 1.13 ± 0.1 | 0.993 (active)
CCC1OC(=O)C(C)C(OC2CC(C)(OC)C(O)C(C)O2)C(C)C(OC2OC(C)CC(N(C)C)C2O)C(C)(O)CC(C)CN(C)C(C)C(O)C1(C)O (configuration not stated) | 0.593 ± 0.046 | 1.1 ± 0.07 | 1.19 ± 0.029 | 0.727 ± 0.058 | 0.948 ± 0.11 | 0.952 ± 0.088 | 0.998 (active)
O=C(O)CCC(=O)O.O=C(O[C@H]1CN2CCC1CC2)N1CCc2ccccc2[C@@H]1c1ccccc1 | 0.544 ± 0.087 | 0.886 ± 0.046 | 1.07 ± 0.029 | 0.921 ± 0.1 | 1.05 ± 0.097 | 0.977 ± 0.11 | 0.992 (active)
CC1(C)CC(=O)c2c(nc3ccc(Br)cc3c2N)C1.Cl | 0.513 ± 0.035 | 1.08 ± 0.067 | 0.883 ± 0.053 | 0.771 ± 0.036 | 1.07 ± 0.12 | 1.11 ± 0.11 | 0.995 (active)
O=C(O)C=Cc1cccc(NS(=O)(=O)C=Cc2ccccc2)c1 | 1.06 ± 0.094 | 0.968 ± 0.084 | 1.33 ± 0.19 | 0.956 ± 0.07 | 1.29 ± 0.28 | 1.34 ± 0.28 | 1.02 (active)
CC(CS)C(=O)N1CCCC1C(=O)O (configuration not stated) | 0.96 ± 0.096 | 0.932 ± 0.068 | 0.977 ± 0.18 | 0.973 ± 0.03 | 1.22 ± 0.12 | 1.33 ± 0.18 | 1.02 (active)
CCC(=O)Nc1ccc(N2CCOCC2)c(Cl)c1 | 1.11 ± 0.12 | 0.945 ± 0.087 | 1.03 ± 0.052 | 0.838 ± 0.095 | 0.982 ± 0.054 | 1.01 ± 0.11 | 0.996 (active)
Cc1cccc(C)c1OCC(=O)N[C@@H](Cc1ccccc1)[C@@H](O)C[C@H](Cc1ccccc1)NC(=O)[C@H](C(C)C)N1CCCNC1=O | 0.665 ± 0.082 | 0.889 ± 0.058 | 1.24 ± 0.12 | 0.67 ± 0.04 | 1.2 ± 0.071 | 1.37 ± 0.12 | 1.02 (active)
CCOc1ccc(-c2cccc(NC(=O)c3c(F)cccc3F)c2)nn1 | 0.969 ± 0.043 | 1.06 ± 0.088 | 1.13 ± 0.061 | 0.861 ± 0.053 | 1.11 ± 0.21 | 1.23 ± 0.46 | 0.982 (active)
COc1ccc(CN(CCN(C)C)c2ccccn2)cc1 [Prestw-289] | 0.902 ± 0.068 | 1.08 ± 0.11 | 1.01 ± 0.026 | 0.976 ± 0.11 | 0.912 ± 0.1 | 0.848 ± 0.066 | 0.993 (active)
C#CCCCCCCCCCCCC(=O)CC(O)COC(C)=O (configuration not stated) | 0.822 ± 0.073 | 0.338 ± 0.034 | 0.808 ± 0.022 | 0.176 ± 0.019 | 0.878 ± 0.098 | 0.81 ± 0.15 | 0.849 (active)
CC(=O)NC(Cc1c[nH]c2ccccc12)C(=O)O (configuration not stated) | 1.09 ± 0.27 | 1.09 ± 0.083 | 0.978 ± 0.063 | 0.969 ± 0.042 | 1.33 ± 0.14 | 1.3 ± 0.13 | 0.995 (active)
O=C(Nc1ccc(NS(=O)(=O)c2ccc(Cl)cc2)cc1)c1ccccc1 | 1 ± 0.082 | 1.03 ± 0.091 | 0.911 ± 0.07 | 0.977 ± 0.03 | 1.26 ± 0.091 | 0.955 ± 0.3 | 1.02 (active)
COc1cccc2cc(C(=O)NCc3nn(C4CCCC4)c(=O)c4ccccc34)oc12 | 0.976 ± 0.053 | 1.1 ± 0.086 | 0.846 ± 0.096 | 0.827 ± 0.062 | 1.2 ± 0.24 | 0.848 ± 0.39 | 1.02 (active)
Cc1cn(C2C=CC(CO)O2)c(=O)[nH]c1=O (configuration not stated) | 1.02 ± 0.15 | 0.902 ± 0.27 | 0.981 ± 0.06 | 0.886 ± 0.041 | 1.04 ± 0.27 | 1.04 ± 0.2 | 0.984 (active)
COc1cc2nc(N(C)CCCNC(=O)C3CCCO3)nc(N)c2cc1OC (configuration not stated) [Prestw-322] | 1.45 ± 0.43 | 0.957 ± 0.11 | 1.02 ± 0.068 | 0.695 ± 0.13 | 0.934 ± 0.35 | 0.866 ± 0.11 | 0.996 (active)
COc1cc(C=C(C#N)c2nc3ccccc3[nH]2)cc(Cl)c1O | 1.23 ± 0.07 | 1.05 ± 0.09 | 0.992 ± 0.029 | 1.09 ± 0.039 | 1.06 ± 0.061 | 1.07 ± 0.14 | 0.998 (active)
O=c1c(-n2ccnn2)c[nH]n1-c1cc(N2CCOCC2)ncn1 | 0.74 ± 0.2 | 0.846 ± 0.046 | 0.853 ± 0.054 | 0.878 ± 0.04 | 1.09 ± 0.26 | 1.09 ± 0.15 | 1 (active)
Cc1cc2ncc3c(n2n1)CCN(C(=O)c1cnoc1C)C3 | 0.857 ± 0.037 | 0.964 ± 0.077 | 1.02 ± 0.055 | 0.972 ± 0.045 | 1.11 ± 0.25 | 1.21 ± 0.43 | 0.896 (active)
CC1=CC(C)C2(COC(c3cccnc3)OC2)C(C)C1 (configuration not stated) | 0.876 ± 0.067 | 0.788 ± 0.12 | 0.695 ± 0.065 | 0.967 ± 0.033 | 1.15 ± 0.18 | 1.1 ± 0.19 | 0.388 (inactive)
CC(C)NCC(O)COc1ccc(CCOCC2CC2)cc1 (configuration not stated) | 0.927 ± 0.09 | 1.02 ± 0.1 | 1.06 ± 0.04 | 0.907 ± 0.073 | 0.897 ± 0.029 | 0.764 ± 0.098 | 1 (active)
CN(C)C=C1C(=O)N(c2nc3ccccc3s2)N=C1CSc1ccc(Cl)cc1 | 0.945 ± 0.078 | 1.02 ± 0.067 | 0.916 ± 0.058 | 0.843 ± 0.029 | 1.42 ± 0.12 | 1.15 ± 0.073 | 1.01 (active)
CCN(CC)CC#CC(OC)(c1ccccc1)c1ccccc1.Cl | 0.356 ± 0.088 | 0.414 ± 0.063 | 0.47 ± 0.082 | 0.549 ± 0.019 | 1.16 ± 0.16 | 1.29 ± 0.23 | 0.148 (inactive)
CC(=NN1CCN(C2c3ccccc3-c3ccccc32)CC1)c1ccccc1O | 0.953 ± 0.12 | 0.94 ± 0.052 | 0.962 ± 0.069 | 1.02 ± 0.036 | 1.35 ± 0.12 | 0.984 ± 0.086 | 1.02 (active)
O=S(=O)(NCc1ccccn1)c1cccc(Cl)c1 | 0.918 ± 0.039 | 0.986 ± 0.12 | 1.06 ± 0.057 | 1.02 ± 0.061 | 1.32 ± 0.17 | 1.49 ± 0.46 | 0.986 (active)
CC(NCCc1c[nH]c2ccccc12)=C1C(=O)c2ccccc2C1=O | 0.972 ± 0.081 | 0.979 ± 0.11 | 1.15 ± 0.05 | 0.425 ± 0.027 | 0.989 ± 0.033 | 1.28 ± 0.11 | 0.991 (active)
